Results reported in PubChem BioAssay (NCATS).
Where “and” joins values, the source holds several entries; their conditions need not be identical. Identical values can stand only once. Inconclusive results are not listed. Where a call stands in place of a potency, no number is given. Calls of active or inactive are those of the source. Calls come from the whole dose curve; as a rule, active = well fitted curve in the direction sought with a large enough effect; inconclusive = small, poorly fitted or top-dose-only effect, or another doubt; inactive = no such curve, though single readings can be large; an effect the other way counts as inactive or inconclusive.

What was measured:
[1] = qHTS of pediatric cancer cell lines to identify multiple opportunities for drug repurposing: Primary screen for OHS-50 cells (AID 1347103); note: nearly all actives have a fitted effect of over 40% in size; note: potency is the fitted concentration of half-maximal effect
Summary of the method: (§1)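 Cells (500-1,000/well) rested 5 h, then received compounds for 48 h; metabolically active cells were measured by CellTiter-Glo luminescence. Final concentrations spanned up to 46 µM (MIPE, 11-point) or 0.59 nM-46 µM (NPC, 8-point) in primary screens, 11-point in follow-ups.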

[2] = qHTS of pediatric cancer cell lines to identify multiple opportunities for drug repurposing: Primary screen for RD cells (AID 1347104); note: nearly all actives have a fitted effect of over 55% in size; note: potency is the fitted concentration of half-maximal effect
Summary of the method: (§2)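 Cells seeded at 500-1,000 cells/well in growth media, rested 5 hours at 37 degrees C, 5% CO2, then dosed; MIPE compounds at 11-point (from 0.78 nM) and NPC at 8-point (from 0.59 nM) final concentrations. Viability by CellTiter-Glo luminescence after 48 hours.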

[3] = qHTS of pediatric cancer cell lines to identify multiple opportunities for drug repurposing: Primary screen for MG 63 (6-TG R) cells (AID 1347105); note: nearly all actives have a fitted effect of over 50% in size; note: potency is the fitted concentration of half-maximal effect
Summary of the method: as §2

[4] = qHTS of pediatric cancer cell lines to identify multiple opportunities for drug repurposing: Primary screen for control Hh wild type fibroblast cells (AID 1347106);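 note: series mostly up to about 46 µM; a drop in luminescence marks cytotoxicity and a rise apparent proliferation; nearly all actives have a fitted effect of over 55% in size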
Summary of the method: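 Viability after 48 h compound treatment at 37C, 500-1,000 cells/well, read as ATP luminescence with CellTiter-Glo. Primary screens used 11-point (MIPE, 0.78 nM-46 µM) or 8-point (NPC, 0.59 nM-46 µM) final concentrations; follow-up screens used 11-point dilutions.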

[5] = qHTS of pediatric cancer cell lines to identify multiple opportunities for drug repurposing: Primary screen for Rh30 cells (AID 1347107); note: series mostly up to about 46 µM; nearly all actives have a fitted effect of over 75% in size
Summary of the method: as §1

[6] = qHTS of pediatric cancer cell lines to identify multiple opportunities for drug repurposing: Primary screen for Rh41 cells (AID 1347108); note: nearly all actives have a fitted effect of over 70% in size; note: potency is the fitted concentration of half-maximal effect
Summary of the method: as §2

[7] = qHTS of pediatric cancer cell lines to identify multiple opportunities for drug repurposing: Confirmatory screen for NB1643 cells (AID 1347109); note: nearly all actives have a fitted effect of over 45% in size; note: potency is the fitted concentration of half-maximal effect
Summary of the method: as §1

[8] = qHTS of pediatric cancer cell lines to identify multiple opportunities for drug repurposing: Confirmatory screen for SK-N-MC cells (AID 1347111);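 note: cells exposed to compound for 48 h before the readout; nearly all actives have a fitted effect of over 70% in size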; note: potency is the fitted concentration of half-maximal effect
Summary of the method: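 Seed 500-1,000 cells/well; rest 5 h at 37 degrees C. Pin-transfer compounds, 11-point titration. Incubate 48 h. Add CellTiter-Glo, 15 min RT, read luminescence.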

[9] = qHTS of pediatric cancer cell lines to identify multiple opportunities for drug repurposing: Primary screen for Rh18 cells (AID 1347102); note: nearly all actives have a fitted effect of over 65% in size
Summary of the method: as §1

Structure (SMILES)	Potency [1]	Potency [2]	Potency [3]	Potency [4]	Potency [5]	Potency [6]	Potency [7]	Potency [8]	Potency [9]
CC1=C(C(=O)O)N2C(=O)[C@@H](NC(=O)C(N)c3ccccc3)[C@H]2SC1 (some centres undefined)	inactive	inactive	inactive	inactive	inactive	inactive			
Oc1c(Cl)cc(Cl)c2cccnc12	12.3 µM (active) and 27.3 µM (active)	5.31 µM (active) and 26.4 µM (active)	6.68 µM (active) and 11.8 µM (active)	inactive		23.5 µM (active)	18.5 µM (active)	13.1 µM (active)	
COc1ccc2cc3[n+](cc2c1OC)CCc1cc2c(cc1-3)OCO2	4.37 µM (active) and 7.69 µM (active)	10.5 µM (active)	26.6 µM (active)	inactive	inactive				
O=S(=O)(c1cccc2cnccc12)N1CCCNCC1	inactive	inactive	inactive	inactive	inactive	inactive			
Cc1ncc([N+](=O)[O-])n1CCO	inactive	inactive	inactive	inactive	inactive	inactive			
CCC(=O)O[C@]1(C(=O)SCF)[C@H](C)C[C@H]2[C@@H]3C[C@H](F)C4=CC(=O)C=C[C@]4(C)[C@@]3(F)[C@@H](O)C[C@@]21C		inactive	inactive		inactive	inactive	inactive	inactive	inactive
Nc1nc(N)c2nc(CNc3ccc(C(=O)NC(CCC(=O)O)C(=O)O)cc3)cnc2n1 (centres undefined)			inactive		inactive	inactive	inactive	0.329 µM (active)	inactive
CC(C)(C)C(=O)OCOP(=O)(COCCn1cnc2c(N)ncnc21)OCOC(=O)C(C)(C)C	6.17 µM (active) and 30.6 µM (active)	23.5 µM (active)	inactive	inactive	inactive		8.27 µM (active)	0.329 µM (active)	
C[C@@H](NCCCc1cccc(C(F)(F)F)c1)c1cccc2ccccc12			inactive	inactive	inactive	inactive			inactive
CC(=O)[C@H]1CC[C@H]2[C@@H]3CC=C4C[C@@H](O)CC[C@]4(C)[C@H]3CC[C@]12C			inactive		inactive	inactive			inactive
N[C@@H](Cc1ccc(O)c(O)c1)C(=O)O	inactive	inactive	inactive	inactive	inactive	inactive			
COc1ccc(-c2ccc3cc(C(=O)O)ccc3c2)cc1C12CC3CC(CC(C3)C1)C2	0.0153 µM (active)				inactive	inactive	9.27 µM (active)	2.61 µM (active)	inactive
Cc1cccc(Nc2ccncc2S(=O)(=O)NC(=O)NC(C)C)c1	inactive	inactive	inactive	inactive	inactive	inactive			
CC1=CC(=O)c2ccccc2C1=O		18.7 µM (active)	inactive	inactive	inactive				inactive
CC(C)(C)NC(=O)[C@H]1CC[C@H]2[C@@H]3CC[C@H]4NC(=O)C=C[C@]4(C)[C@H]3CC[C@]12C	12.2 µM (active)				inactive	inactive			inactive
C[C@@H]1C[C@H]2[C@@H]3CCC4=CC(=O)C=C[C@]4(C)[C@@]3(Cl)[C@@H](O)C[C@]2(C)[C@@]1(OC(=O)c1ccco1)C(=O)CCl	15.5 µM (active) and 15.3 µM (active)	8.33 µM (active)	23.5 µM (active)	inactive	inactive		0.369 µM (active)	0.827 µM (active)	
CCN(CC)CC#CCOC(=O)C(O)(c1ccccc1)C1CCCCC1 (centres undefined)		inactive	inactive	inactive	inactive	inactive			inactive
COc1ccc2c(c1)c(CC(=O)OCC(=O)O)c(C)n2C(=O)c1ccc(Cl)cc1	inactive	inactive	inactive		inactive				
CNC1CCCN(c2c(F)cc3c(=O)c(C(=O)O)cn(C4CC4)c3c2OC)C1 (centres undefined)	inactive	inactive	inactive		inactive				
CC(C)Cn1cnc2c(N)nc3ccccc3c21			inactive	inactive	inactive				inactive
NC(=O)c1ccc2[nH]ccc2c1		inactive	inactive						inactive
Clc1ccccc1CN1CCc2sccc2C1		inactive	inactive	inactive	inactive	inactive			inactive
NCCCC(O)(P(=O)(O)O)P(=O)(O)O	inactive	inactive	inactive	inactive	inactive	inactive			
Cn1nnc2c(C(N)=O)ncn2c1=O	inactive	inactive	inactive	inactive	inactive	inactive	inactive	inactive	
O=C(O)c1cc(=O)[nH]c(=O)[nH]1	inactive	inactive	inactive	inactive	inactive	inactive			
COc1cccc(N(C)C(=S)Oc2ccc3c(c2)CCCC3)n1	24.3 µM (active)	inactive	inactive	inactive	inactive	inactive			
CC(C(=O)O)c1ccc2c(c1)CC(=O)c1ccccc1S2 (centres undefined)			inactive	inactive	inactive	inactive	inactive	inactive	inactive
CCOc1cc(N)c(Cl)cc1C(=O)NCC1CN(Cc2ccc(F)cc2)CCO1 (centres undefined)	inactive	inactive	inactive	inactive	inactive	inactive			
CN(C)CCc1c[nH]c2ccc(C[C@H]3COC(=O)N3)cc12	inactive	inactive	inactive		inactive	inactive			
